Assay [1] in a line: wild-type E. coli growth inhibition versus h38 humanized strain – h38 mutant RFP, wild-type GFP, cherry-pick, dose response (AID 977622). Particulars: 24 h; activity change: E. coli mixed culture, total growth OD600 at 50 uM, at 50 µM; E. coli WT ribosome GFP fluorescence, mixed culture, at 50 µM (top of the series).
Assay [2] has as its system E. coli h38 humanized mutant ribosome RFP fluorescence, mixed culture, 24 h. Described as above. The note with it: h38 mutant RFP at 50 uM; at 50 µM.

Each structure is given as a SMILES string. Hit rate of the full screen: of about 1,900 compounds, fewer than 10 were called active. About 39% were inconclusive and are not listed.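 The calls were made as follows: active = Green signal of the normal strain falls at least twice as much as red signal of the resistant mutant, with overall culture growth loss under a set limit; inconclusive = no clear call, values can overlap the other calls; inactive = the rest.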 A selection follows.

For `CCc1ccc(CN2CCCC(CNS(=O)(=O)c3ccc(OC)cc3)C2)cc1` (stereo not drawn), in assay [1], the activity change is -13.3% and the outcome was inactive. Besides, in assay [2], the activity change came to 9.56%.
`COc1ccc(OC)c(NC(=O)COc2ccc(S(=O)(=O)NC(C)C)cc2)c1`: in assay [1], the activity change was -14.2% and the call was inactive.
On the same counts, the results for `O=C1CCCc2ccccc2N1Cc1ccccc1` are -14.6% and “inactive”.
Taken in the same sequence, the figures for `Cc1cccc(CN2C(=O)c3ccccc3Sc3ccc(C(=O)O)cc32)c1` were -13.7% and “inactive”.
As to `Cc1noc(C)c1NC(=O)Nc1ccc2c(c1)C(=O)N([C@@H](C)CO)C[C@@H](C)[C@H](CN(C)C(=O)Nc1ccc3c(c1)OCO3)OCCCC[C@@H](C)O2`, in assay [1], the activity change was -13.2% and the compound was called inactive. Further, the activity change in assay [2] came to 26.4%.
Take `C=CCn1c(C)cc(C(=O)CSc2nnc(C3CC3)n2C2CC2)c1C`: the activity change in assay [1] was -20.6%; in assay [2], -37.4%. The call in assay [1] was inactive.
With `CN(C)S(=O)(=O)N1CCN(c2ccccc2Cl)CC1`, in assay [1], the activity change is -14.9% and the compound was classed as inactive. Moreover, the activity change in assay [2] was -15.7%.
Take `O=C(c1ccc(-n2cccn2)cc1)N1CCc2ccccc2C1`: in assay [1], the activity change was -28.7% and the outcome was inactive. In assay [2], the activity change is -27.7%.
Turning to `Cc1onc(-c2ccccc2Cl)c1C(=O)Nc1ccc(Cl)cn1`, in assay [1], the activity change is -9.88% and the outcome was inactive.
For `COc1cc(C#N)ccc1OCC(=O)Nc1cccc(S(=O)(=O)N2CCCC2)c1`, the activity change is -1.82% in assay [1] and -20.8% in assay [2]. In addition, in assay [1], the compound was called inactive.
On the same counts, the results for `COc1ccc(C2CC(=O)Oc3cc(C)cc(C)c32)cc1` (stereo not drawn) are -0.711%, 12.7% and “inactive”.
On the same counts, the results for `O=C(Nc1cc(S(=O)(=O)N2CCOCC2)ccc1N1CCOCC1)c1ccc([N+](=O)[O-])s1` are -3.16%, 13.2% and “inactive”.
As for `COc1ccccc1Cc1c(-c2ccc(F)cc2)nc2ccc(Br)cn12`, in assay [1], the activity change was -10.3% and the compound was classed as inactive.
Turning to `CN(C)CCNc1ncnc2c1sc1nc(N3CCCC3)c3c(c12)CC(C)(C)OC3`, in assay [1], the activity change is -21.5% and the compound was classed as inactive. The activity change in assay [2] is -11.2%.
As for `Cc1ccccc1NC(=O)c1ccccc1N(C)S(=O)(=O)c1ccccc1`, in assay [1], the activity change was -14.8% and the call was inactive. The activity change in assay [2] is -11.7%.
Turning to `O=C1OC[C@@H]2CCCN2C(=O)[C@@H](CC(=O)N(CCO)Cc2ccccc2)C/C=C\C[C@H]1Cc1ccc(F)cc1`, in assay [1], the activity change was -20.1% and the compound was called inactive. In assay [2], the activity change is -35.1%.
Taken in the same sequence, the figures for `COc1cccc(CN(C)Cc2nc(Cc3ccccc3Cl)no2)c1` were -26.5%, “inactive” and 24.2%.
Take `CC(CCc1ccccc1)NC(=O)CCC1CCCC1` (stereo not drawn): in assay [1], the activity change was -8.51% and the compound was called inactive. Besides, the activity change in assay [2] was 4.55%.
Taken in the same sequence, the figures for `CCNC(=O)C1(C)CCCN(Cc2cccc3ccccc23)C1` (stereo not drawn) were 1.55%, “inactive” and 69.8%.
In the case of `CCS(=O)(=O)N1CCN(c2ccnc3cc(Cl)ccc23)CC1`, in assay [1], the activity change was -3.73% and the compound was classed as inactive. In addition, in assay [2], the activity change stood at 61.1%.
Taken in the same sequence, the figures for `Cc1ccc(-n2cc(CNCCN3CCOC3=O)c(-c3ccc(F)cc3)n2)cc1` were -3.42%, “inactive” and 31.2%.
For `Cc1cc(C)cc(NS(=O)(=O)c2cc(C(=O)NCc3ccccn3)ccc2Cl)c1`, in assay [1], the activity change was -24.9% and the result was inactive. For the same compound, in assay [2], the activity change was -5.16%.
On the same counts, the results for `CCn1c(COc2cccc(OC)c2)nnc1SCC(=O)Nc1cc(OC)ccc1OC` are -38.2%, “inactive” and -20.2%.
On to `C[C@@H]1CN([C@@H](C)CO)S(=O)(=O)c2ccc(Br)cc2O[C@H]1CN(C)C(=O)c1ccccc1`, for which, in assay [1], the activity change is -2.07% and the compound was classed as inactive.
Consider `C[C@@H]1CCCCO[C@H](CN(C)C)[C@@H](C)CN([C@H](C)CO)C(=O)c2cc(NC(=O)Nc3cccc4ccccc34)ccc2O1`, for which the activity change in assay [1] turned out to be 8.4%; in assay [2], 44.4%. In addition, in assay [1], the outcome was inactive.
Taken in the same sequence, the figures for `O=C(C[n+]1cc(-c2ccc(F)cc2)n2c1CCC2)c1cccs1` were 2.39%, 21.5% and “inactive”.
Taken in the same sequence, the figures for `C[C@H](CO)N1C[C@H](C)[C@H](CN(C)C(=O)Nc2ccc3c(c2)OCO3)Oc2c(NC(=O)Nc3ccccc3)cccc2C1=O` were -5.63%, 44% and “inactive”.
On the same counts, the results for `Cc1ccc2oc(=O)n(CCCOc3ccccc3C)c2c1` are -15.8%, -0.57% and “inactive”.
In the case of `COc1ccc(CN2CCC3CC2c2cc(Cl)ccc23)cc1` (stereo not drawn), in assay [1], the activity change is -30.7% and the compound was classed as inactive. The activity change in assay [2] was -4.61%.
As to `NS(=O)(=O)c1cc(C(=O)OCC(=O)Nc2ccccc2[N+](=O)[O-])ccc1Cl`, in assay [1], the activity change is -8.81% and the call was inactive. In addition, in assay [2], the activity change came to 1.48%.
As to `CC(=O)Oc1ccc(N(c2ccccc2)S(=O)(=O)c2ccc(C)cc2)cc1`, in assay [1], the activity change was -32.3% and the outcome was inactive.
With `COc1ccc(NC(=O)Nc2cccc3c2O[C@H](CN(C)S(=O)(=O)c2ccc(Cl)cc2)[C@@H](C)CN([C@@H](C)CO)C3=O)cc1`, in assay [1], the activity change is -2.69% and the call was inactive. Also, the activity change in assay [2] is -5.12%.
Consider `O=C(O)c1ccccc1Nc1cc(Cl)c2nonc2c1[N+](=O)[O-]`, for which, in assay [1], the activity change is -25.7% and the compound was classed as inactive.
Turning to `C[C@@H]1CCCCO[C@H](CN(C)C)[C@H](C)CN([C@@H](C)CO)C(=O)c2cc(NC(=O)Nc3cccc4ccccc34)ccc2O1`, in assay [1], the activity change worked out at 4.86% and the outcome was inactive. The activity change in assay [2] is 1.63%.
Taken in the same sequence, the figures for `COc1ccc(C#Cc2ccc([C@@H]3[C@@H](CO)N4CCCCN(C(=O)Nc5ccc(F)cc5)C[C@H]34)cc2)cc1` were -49.7%, “inactive” and 97.4%.
Regarding `Cc1cccc(Oc2ccc(NC(=O)c3ccccc3C(=O)O)cc2)c1`, in assay [1], the activity change was -16.2% and the compound was classed as inactive.
As for `CCOCC(=O)Nc1c(C(=O)Nc2ccc3c(c2)OCCO3)oc2ccccc12`, in assay [1], the activity change is -44.7% and the result was inactive. Moreover, the activity change in assay [2] is 4.56%.
Taken in the same sequence, the figures for `COc1cc2c(c(OC)c1OC)C(c1ccc3c(c1)OCO3)CC(=O)O2` (stereo not drawn) were -14.3%, “inactive” and 37.2%.
`CCC(C)c1ccccc1NC(=O)c1cccc(-n2cnnn2)c1` (stereo not drawn): in assay [1], the activity change was -13.9% and the outcome was inactive. In addition, the activity change in assay [2] is -4.87%.
